# TDP1 cell CPT = growth inhibition of DT40 Tdp1-/-;hTDP1 cells with camptothecin (screen for TDP1 inhibitors); chicken DT40 Tdp1-/-;hTDP1 cells + 20 nM CPT, ATP luminescence, 48 h; Potency, µM (titrated, usually from 46.2 µM), for the others: top-dose activity change, negative = growth inhibition, actives largely listed as inhibitors; hit rate 12% among 420,000; note: potency is the fitted concentration of half-maximal effect; nearly all actives have a fitted effect of over 55% in size
#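 Cell growth measured by CellTiter-Glo luminescence after a minimum 48 h, 37 C compound exposure with 20 nM CPT in Tdp1-knockout DT40 cells stably expressing hTDP1, seeded 400/well; qHTS titration format.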
# HT1080-NT tox = kills 2HG-producing HT-1080-NT fibrosarcoma cells. HT-1080-NT fibrosarcoma viability, CellTiter-Glo ATP luminescence, 48 h. Potency, µM (titrated, usually from 46.1 µM), for the others: top-dose activity, negative = less viability, usual class: cytotoxic. hit rate 1.6% among 360,000. AID 686970;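 note: NT is the 2HG producing partner of a matched IDH1 knockdown line; potency is the fitted concentration of half-maximal effect; 0% = DMSO-treated cells and -100% = media-only wells without cells; nearly all actives have a fitted effect of over 55% in size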
#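 A 48-hour cytotoxicity screen used HT-1080-NT cells plated 2 hours before compound delivery. ATP-based CellTiter-Glo luminescence measured viability, normalized to DMSO and no-cell controls.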
# HT1080 IDH1KD tx = kills HT-1080 cells with IDH1 knockdown; HT-1080 IDH1 knockdown viability, ATP luminescence, 48 h; Potency, µM (top dose mostly 46.1 µM), for the others: at the top dose activity, negative = toxicity, usual class: cytotoxic; hit rate 2% among 360,000; AID 686971;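 note: potency is the fitted concentration of half-maximal effect; 0% = DMSO wells and -100% = cell-free medium wells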
#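 Knockdown cells (IDH1KD HT-1080) received compounds 2 h after plating at 750 cells/well and were kept 48 h at 37 °C in 5% FBS RPMI. A CellTiter-Glo luminescence read gave % activity for curve fitting.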
# ELG1 repair inh = ELG1-dependent DNA repair inhibition. AID 504467. HEK293T ELG1-luciferase reporter, luminescence, 16 h; DNA damage induced by 5-fluorouridine. hit rate 2.3% among 330,000. Potency, µM (doses to about 46.1 µM), for inactives: top-dose activity change, negative = inhibition, usual class: inhibitors; note: potency is the fitted concentration of half-maximal effect; nearly all actives have a fitted effect of over 55% in size
#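 In this reporter screen, reduction of luminescence relative to DMSO vehicle indicated activity. Compounds and 5-fluorouridine were added together to 2,000 cells per well, incubated for 16 hr at 37 °C, then developed with ONE-Glo.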
# IL1B secr inh = inflammasome signaling inhibition, IL-1 beta readout. THP-1 LPS/ATP IL-1B secretion, AlphaLISA, 16 h; stronger effect = lower value. activity change, % at 57.5 µM. hit rate 4.7% among 360,000. AID 743279; in the data active = activity change below about -50%; inconclusive = mostly about -30% to -49%
#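 THP-1 cells pretreated 1 hr with compounds (up to 57.5 uM final), then stimulated with LPS (250 ng/mL final) plus ATP (1.25 mM final); secreted IL-1B measured by AlphaLISA after 16 hr, decreased signal indicating inhibition.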
# TDP1 cell noCPT = qHTS for Inhibitors of human tyrosyl-DNA phosphodiesterase 1 (TDP1): qHTS in cells in absence of CPT. Potency, µM (highest dose often 46.2 µM), for inactives: top-dose activity change, negative = growth inhibition, usual class: inhibitors. DT40 Tdp1-/- hTDP1 cells, no CPT, ATP luminescence, 48 h. hit rate 15% among 420,000; note: potency is the fitted concentration of half-maximal effect; nearly all actives have a fitted effect of over 55% in size
#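 Cells were dispensed at 400 per well, compounds added by pin tool, plates incubated ≥48 hr at 37 °C, then CellTiter-Glo added for 30 min at room temperature before luminescence reading. Line: DT40 Tdp1-/- complemented with hTDP1; camptothecin omitted.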
# Starred values were filed as active, the others as inactive; ? = inconclusive; · = not tested or not shown. In the library only some 19% were active in any assay of this set; here they are far more common. Unless noted, calls come from the whole dose curve; as a rule, active = well fitted curve in the direction sought with a large enough effect; inconclusive = small, poorly fitted or top-dose-only effect, or another doubt; inactive = no such curve, though single readings can be large; an effect the other way counts as inactive or inconclusive. Unless noted, % is set by controls: 0 for no effect and ±100 for the full control effect.
SMILES,TDP1 cell CPT,HT1080-NT tox,HT1080 IDH1KD tx,ELG1 repair inh,IL1B secr inh,TDP1 cell noCPT
Cn1ncc2c(O/N=C(\N)c3ccc(C(C)(C)C)cc3)ncnc21,2.59µM*,18.4µM*,6.51µM*,?,-101.3*,2.91µM*
Cc1ccccc1NC(=O)/C=C1\SC(=O)NC1=O,-29.8%,-5.7%,0.6%,3.4%,-10.4,?
Cc1cc(C)nc(SCC(=O)Nc2ccc(S(=O)(=O)NC(C)(C)C)cc2)n1,16.4µM*,-12.2%,?,?,4.7,14.6µM*
COc1ccc(NC(=O)c2cc3c(s2)CCC3)cc1S(=O)(=O)N1CCOCC1,-18.7%,-5.2%,-15.0%,?,25.1,-24.6%
O=C(OCc1ccccc1F)c1cnc(Cl)c(Cl)c1,27.7%,0.4%,-13.4%,4.1%,-15.0,1.3%
CN(c1cccc(Cl)c1)S(=O)(=O)c1cccc(C(=O)Nc2nc3ccccc3[nH]2)c1,20.6µM*,?,?,?,-61.9*,23.1µM*
O=c1[nH]c(SCC2CCCCO2)nc2ccccc12 (centres undefined),?,-29.8%,-28.6%,?,-3.4,-16.3%
CCc1ccc(NC(=O)C2CCCN(S(=O)(=O)c3cccnc3)C2)cc1 (centres undefined),?,?,-15.3%,12.5%,-3.0,?
O=C(O/N=C\c1ccc(N2CCCCC2)c([N+](=O)[O-])c1)c1cccc(Cl)c1,-9.5%,0.0%,22.6%,13.0%,5.1,?
CC(C)c1ccc(C2c3c(-c4ccccc4O)n[nH]c3C(=O)N2CCc2ccccc2)cc1 (centres undefined),?,·,·,·,·,11.6µM*
Cc1ccc(NC(=O)CN2C(=O)CSc3ccc(S(=O)(=O)N4CCCC4)cc32)cc1F,?,·,·,·,·,23.1µM*
COc1ccc(NC(=O)CCCSc2nc(-c3ccco3)cc(C(F)(F)F)n2)cc1OC,?,-24.3%,-25.3%,20.6µM*,-20.7,?
CSc1nc(NCc2ccco2)c2ccccc2n1,?,-6.6%,?,-22.4%,-12.9,?
Cc1ccn2c(=O)cc(COc3cccc(NC(=O)Nc4cccc(Cl)c4C)c3)nc2c1,?,·,·,·,·,23.1µM*
Cc1onc(-c2ccccc2Cl)c1C(=O)NCc1nnnn1-c1ccc(F)cc1,-10.2%,-3.3%,-2.9%,-17.1%,1.5,-8.6%
CC1CC(C)CN(C(C(=O)NC2CCCCC2)c2cc3ccccc3o2)C1 (centres undefined),?,?,?,·,-28.1,25.9µM*
CCNC(=S)N/N=C/c1cccc(OCc2c(F)cccc2Cl)c1,?,-15.7%,-14.7%,?,0.0,16.4µM*
Cc1nn(-c2ccccc2)c2sc(C(=O)Nc3ccc(Br)cc3)cc12,?,·,·,·,·,16.4µM*
O=C(NC(=S)N1CCOCC1)c1cc2ccccc2o1,6.51µM*,-9.4%,9.1%,?,8.6,11.6µM*
Cc1cc(C(=O)COc2ccccc2Cl)c(C)n1-c1ccc2c(c1)OCO2,?,-6.2%,-16.2%,?,-9.8,6.51µM*
CCOc1nc(Nc2ccc(OC)cc2OC)nc(OCC)n1,-22.5%,-4.3%,-1.6%,-9.1%,0.1,16.4µM*
Cc1cccc(-c2nc(SCC(=O)Nc3cccc(C(F)(F)F)c3)n3[nH]c(=O)cc3n2)c1,-4.7%,·,·,·,·,-5.5%
CCOc1ccc(OCC(=O)Nc2cccc(S(=O)(=O)NC3=NCCC3)c2)cc1,-23.5%,-12.7%,-23.4%,·,36.9,?
COc1cccc(N2C(=NC(=O)C3CCCO3)SC3CS(=O)(=O)CC32)c1 (centres undefined),-0.3%,-0.1%,-0.9%,-0.2%,-13.5,1.9%
CCOC(=O)c1c(NC(=O)c2cccnc2)sc(C)c1C,?,9.8%,2.0%,-17.2%,-54.1*,-21.8%
SMILES,TDP1 cell CPT,HT1080-NT tox,HT1080 IDH1KD tx,ELG1 repair inh,IL1B secr inh,TDP1 cell noCPT
COCCNC(=O)C(c1ccc(C)o1)N(C(=O)C(=O)NC1CCCCC1)c1ccc(F)cc1 (centres undefined),7.4%,4.3%,0.4%,?,12.9,-19.2%
COc1ccc(CCN2C(=O)C3C4C=CC(C5CC45)C3C2=O)cc1OC (centres undefined),-19.2%,4.2%,3.8%,-2.2%,18.3,-28.1%
CC(=O)Nc1ccc(-c2ccnc3c2CC(C)(C(=O)Nc2ccc4c(c2)OCO4)O3)cc1 (centres undefined),18.4µM*,?,?,·,-51.5*,?
CCOC(=O)N1CCN(S(=O)(=O)N2CCCC(C(=O)NCCc3ccc(OCC)c(OCC)c3)C2)CC1 (centres undefined),2.5%,-1.9%,2.3%,1.6%,6.9,0.4%
O=C(Nc1ccc(N2CCOCC2)c(Cl)c1)c1cc2ccccc2o1,14.6µM*,?,?,?,-78.4*,20.6µM*
NC(=O)c1ncn([C@@H]2O[C@H](CO)[C@@H](O)[C@H]2O)c1N,-2.7%,·,·,·,·,-0.5%
CCOC(=O)c1ccc(NC(=O)c2nc[nH]c2C(=O)NCC(=O)OC(C)(C)C)cc1,?,?,?,-14.6%,-6.3,-97.2%
O=C(c1ccccc1F)n1c2c(c3ccccc31)CCCC2,23.1µM*,?,14.6µM*,?,13.4,?
c1ccc(-c2nnc3nc(N4CCCCC4)nc(N4CCCCC4)n23)cc1,18.4µM*,19.8%,9.4%,·,-9.8,14.6µM*
COC(=O)[C@]12CCCCC=C1N(Cc1ccc(Cl)cc1Cl)C(=O)[C@H](CC(=O)N1CCSCC1)C2,?,-14.2%,-24.1%,·,0.0,16.4µM*
Oc1c(Cl)cc(Cl)cc1CNc1nc2ccccc2[nH]1,0.8%,-29.9%,?,-2.6%,-84.1*,-3.7%
O=[N+]([O-])c1cc([N+](=O)[O-])c2nonc2c1Nc1ccc(O)cc1,?,-1.4%,-3.9%,-15.0%,3.8,20.6µM*
COc1ccccc1N/C(=N/S(=O)(=O)c1ccc(C)cc1)c1ccccc1,?,2.3%,-0.1%,-1.0%,-4.4,18.4µM*
